# AHR act = human AHR activation | 320,000 tested, 2.5% active | activation, % at 5 µM | AHR-responsive luciferase reporter cells, luminescence | P35869; in the data active = activation above about 47%;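 note: 0% = vehicle wells and 100% = reference agonist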
# HSF1 inh = HSF1 inhibition; 300,000 tested, 0.77% active; NIH3T3-HGL HSE-luciferase, MG132-induced, luminescence 8 h; active compounds read low; activity change, negative = inhibition, % at 7.5 µM (by protocol); AID 2098;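 active = more than half of replicate wells show activity change below -50%, luminescence cut by over half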;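 note: luciferase reports HSF-1 transcriptional activity via heat shock element; 0% = median of DMSO wells and -100% = zero luminescence signal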
# HSF-1 act = increases HSF-1 driven luciferase reporter signal | NIH3T3-HGL HSF-1 luciferase reporter, MG132, 8 h; 100% = twice DMSO control signal | activation, % at 9 µM | 300,000 tested, 1.7% active | AID 504408;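 active = mean replicate activation of at least 50% with a set share of replicates each reaching 50%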;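 note: 0% = median of the neutral control wells and 100% = twice that signal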
# GAA850 FXN act = increases GAA850 frataxin promoter reporter activity; HEK293 lucGAA850 FXN promoter luciferase reporter, 24 h; percent of 10 µM SAHA response; activation, % at 6 µM; 360,000 tested, 0.56% active;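 active = activation above the average of all compounds screened plus 3 SD, cutoff fixed separately per campaign, cut at about 7.5% in these data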;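 note: 0% = DMSO wells and 100% = 10 µM SAHA wells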
# Numbers without * were called inactive; ? = inconclusive; / = not tested or not shown. Most compounds without a hit are left out; they make up all but 4.6% or so of the library.
SMILES,AHR act,HSF1 inh,HSF-1 act,GAA850 FXN act
C/C(=N\NC(=O)c1cc(C2CC2)nc2ccccc12)c1ccc(C)s1,51*,26,19,-3
COc1ccccc1-n1cc(-c2ccc(Br)cc2)[nH]c1=S,78*,8,18,0
COc1cc2c(cc1NC(=O)CSc1nnc(Cc3cccs3)n1C)oc1ccccc12,47*,/,/,-1
COc1cc([N+](=O)[O-])ccc1N/C=C/C(=O)c1cccs1,51*,2,12,-3
CCOc1ccc(C2OCCC(C)O2)cc1OC (centres undefined),/,/,/,2
CC(/C=N/NC(=O)c1ccco1)=C\c1ccccc1,0,35,55*,1
Cc1[nH]n(-c2ccccc2)c(=O)c1N=Nc1ccc2c(c1)OCCO2,2,/,/,3
Cc1ccc(SCn2nnc3ccccc3c2=O)c(C)c1,1,37,66*,6
Cc1onc(-c2ccccc2Cl)c1C(=O)N1CCN(C(=O)c2ccco2)CC1,-2,-4,13,1
Cc1nn(-c2ccccc2)c(Cl)c1/C=N/Nc1nc2ccccc2[nH]1,23,0,27,0
O=C(CSc1nnc(CCc2ccccc2)n1-c1ccc(Cl)cc1)c1ccccc1,2,-60*,-71,-1
Cc1sc2nc(CSC(C)C(=O)N(C)CC(=O)Nc3ccccc3C(F)(F)F)[nH]c(=O)c2c1C (centres undefined),3,-5,-10,1
COc1cccc(NCc2cc(=O)oc3cc(-c4ccccc4)c(O)cc23)c1,76*,3,4,2
c1ccc(-c2nc(CSc3nnc(-c4cccs4)o3)cs2)cc1,15,-3,2,3
CCCCCCOC(=O)c1ccc(OC(=O)c2cccnc2)cc1,0,31,58*,-1
Fc1ccc(-n2nnc(-c3ccccc3Br)n2)cc1,-3,0,-7,2
Cc1ccc(C(=O)NC(=S)Nc2cccnc2Cl)cc1,-2,33,65*,4
Cc1ccc(-n2nc(C)c3c(C)cc(=O)[nH]c32)cc1,32,-1,0,0
Cn1c(=O)c2sccc2n2c(CCCC(=O)NCCc3ccc(S(N)(=O)=O)cc3)nnc12,0,-1,24,1
O=C(NC(=S)Nc1ccccc1O)c1ccc(Cl)cc1Cl,47,57,76*,1
O=C(COc1ccccc1)N/N=C/c1ccc([N+](=O)[O-])o1,1,6,6,2
c1ccc2sc(NN=C3CCCCCC3)nc2c1,51*,9,6,0
C=CC[C@@H]1Cc2c(Br)ccc(Br)c2[C@@H](CC=C)N1,3,34,61*,2
C=CCN(CC=C)C(=O)c1ccc2nc(Cc3ccc(OC)c(OC)c3)oc2c1,-4,-6,6,2
CCCCCCc1ccc(-c2ncc(N)cn2)cc1,7,28,51*,4
SMILES,AHR act,HSF1 inh,HSF-1 act,GAA850 FXN act
COc1ccc(-c2cc(C(=O)NCCN3CCOCC3)c3ccccc3n2)cc1OC,24,2,2,3
Cc1cnn(-c2cc(N/N=C/c3ccccc3F)ncn2)c1,4,10,16,0
COc1cc(C2SCC(=O)N2CCc2ccc(OC)c(OC)c2)ccc1O (centres undefined),-1,8,12,2
COc1ccccc1NC(=O)CC(=O)Nc1ccccc1OC,69*,-3,-10,0
Cc1cc(C)n2cc(CSc3ccc(Br)cc3)nc2n1,1,16,22,1
Nc1c(N(CCO)C(=O)/C=C/c2ccco2)c(=O)[nH]c(=O)n1Cc1ccccc1,0,2,2,0
Cc1cc(Oc2ccccc2)nc(SCC(=O)Nc2ccc(Cl)c(Cl)c2)n1,3,0,7,1
CCOc1ccc(-c2nc(CSc3nnc(N)s3)cs2)cc1,12,34,62*,7
Cc1cccc(NC(=O)CN2C(=O)N/C(=C/c3ccc(C)o3)C2=O)c1,1,-8,-22,-3
Cn1c(N)c(C(=O)COC(=O)[C@H](Cc2ccccc2)N2C(=O)c3ccccc3C2=O)c(=O)n(C)c1=O,58*,6,6,2
COc1ccc(OCC(=O)Nc2ccc3c(c2)nc(CCN2CCN(C)CC2)n3C)cc1,2,26,53*,1
Cc1cc(-c2ccccc2)[nH]c(=O)c1C#N,-1,16,?,0
O=C(/C=C/c1ccc(Cl)cc1)NC(=S)NN1CCCCC1c1cccnc1 (centres undefined),-1,6,2,/
COc1ccc(-c2csc(NC(=O)CSc3n[nH]c(N)n3)n2)cc1,49*,3,17,3
O=C(NCCS(=O)(=O)NCc1ccco1)c1ccccc1,0,-7,-1,0
Cc1cccc(Nc2n[nH]c(=S)s2)c1C,-2,3,4,2
Cc1c(NC(=O)c2cc(-n3cnnc3)ccc2Cl)cccc1-c1nc2ccccc2o1,16,/,/,-1
CCNC(=O)N1CCCC(C(=O)c2ccc3cc(OC)ccc3c2)C1 (centres undefined),13,7,31,1
CCN(CC)C(=O)Cn1cc(C(=O)C(=O)N2CCCc3ccccc32)c2ccccc21,70*,/,/,-1
C=CCOC(=O)C1=C[C@@H](c2coc3ccccc3c2=O)C[C@@H](OCc2ccc(CO)cc2)O1,0,1,5,3
O=C(c1cc(F)ccc1F)C1CCCN(Cc2cccn2-c2ccccn2)C1 (centres undefined),2,-2,-5,0
S=C(Nc1cccc(Br)c1)c1ccccc1,79*,18,34,4
Cc1ccc(CN2[C@@H]3c4ccccc4C[C@@H]3OCCS2(=O)=O)cc1,0,3,-6,1
C=CCn1c(O)c(C2=c3ccccc3=NC2=O)c2ccccc21,31,188,257*,2
CCCCCCCN(C(=O)CCl)c1cccc(C)c1,2,-93*,-93,-4
Oc1ccccc1C1NN=C(c2ccccc2)S1 (centres undefined),41,71,81*,6
Cc1ccc(C(=O)CSc2nnc(C)s2)cc1,4,16,5,5
CN(C(=O)c1ccco1)c1nc2c(s1)CCCC2,-1,27,62*,2
CN(CC(=O)Nc1ccc(Cl)c(C(F)(F)F)c1)C(=O)CCNC(=O)c1ccco1,0,0,8,2
Cc1c(C)c2ccc(OCC(=O)Nc3ccccn3)c(C)c2oc1=O,-5,-88*,-91,-11
